# “And” between values parts separate entries of the source, which are not always exact repeats. Equal entries are not always repeated. Inconclusive results are not listed. A call without a number means that no potency is given here. The source holds several records for some structures; these can differ, active in one and inactive in another. The source made the active and inactive calls. Unless noted, the call rests on the fitted dose curve; in most records, active means well fitted curve in the direction sought with a large enough effect in the repeat runs; inconclusive means weak or mixed curves; inactive means no such curve, though single readings can be large; an effect the other way counts as inactive or inconclusive.
# What was measured:
# [1] = qHTS assay to identify small molecule agonists of the vitamin D receptor (VDR) signaling pathway - cell viability counter screen (AID 743224); further: series mostly up to about 63 µM; nearly all actives have a fitted effect of over 50% in size
# Method in brief: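 Here cell health was gauged by luminescent ATP detection (CellTiter-Glo, 30 min RT) in VDR-bla cells that had been incubated with test compounds for 16 h at 37C and 5% CO2.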
# [2] = qHTS assay to identify small molecule antagonists of the vitamin D receptor (VDR) signaling pathway - cell viability counter screen (AID 743225); further: nearly all actives have a fitted effect of over 50% in size
# Method in brief: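 Cells (VDR-UAS-bla HEK 293T) are plated, rested 4 h at 37C, dosed with compound and 3 nM final 1-alpha,25-dihydroxy vitamin D3, and incubated 16 h. Viability is taken from CellTiter-Glo luminescence in the reporter wells.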
# [3] = qHTS assay to identify small molecule agonists of the NFkB signaling pathway (AID 1159509; active means well fitted curve in the direction sought with a large enough effect in the signal ratio in the repeat runs, not every such curve was filed as active; the % refers to the signal ratio; further: series mostly up to about 61 µM)
# Method in brief: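 After overnight attachment, reporter cells received test compounds, DMSO or positive controls and were incubated 5 hr at 37 C. FRET substrate was then added for 1.5 hr at room temperature before dual-emission fluorescence reading.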
# [4] = qHTS assay to identify small molecule agonists of the NFkB signaling pathway - cell viability counter screen (AID 1159515; calls by dose curve; further: series mostly up to about 61 µM; nearly all actives have a fitted effect of over 55% in size)
# Method in brief: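 5 hr compound treatment of NFkB-bla ME-180 cells (2,000/well, seeded overnight beforehand), followed by reporter substrate for 1.5 hr. CellTiter-Glo added afterward; luminescence after 30 min RT.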
# [5] = qHTS assay to identify small molecule agonists of the endoplasmic reticulum stress response signaling pathway (AID 1159516; active means well fitted activation curve with a large enough effect in the signal ratio in the repeat runs, not every such curve was filed as active; the % refers to the signal ratio)
# Method in brief: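 Reporter HeLa cells (ESRE-beta-lactamase) underwent 5 hr compound incubation at 37 C and 5% CO2 in quantitative HTS format. Detection followed 2 hr of FRET substrate loading at room temperature.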
# [6] = qHTS assay to identify small molecule agonists of the endoplasmic reticulum stress response signaling pathway - cell viability counter screen (AID 1159517; calls by dose curve;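 further: HeLa cells carrying an ER stress response element beta-lactamase reporter; series mostly up to about 61 µM; nearly all actives have a fitted effect of over 50% in size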)
# Method in brief: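 Luminescence readout: CellTiter-Glo, 30 min RT, same wells as the ESRE-bla reporter read. HeLa ESRE-bla, 1,500 cells/well, o/n 37 C; cpd 5 hr 37 C/5% CO2.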
# [7] = qHTS assay to identify small molecule antagonists of the retinoid-related orphan receptor gamma (ROR-gamma) signaling pathway - cell viability counter screen (AID 1159520); further: nearly all actives have a fitted effect of over 50% in size
# Method in brief: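 Tet-on ROR gamma CHO cells (1,000/well) were plated 4 hr, given compounds in DMSO for 2 hr at 37 C, then induced with 1 uM final doxycycline for 16 hr. Viability was read as ATP by CellTiter-Glo luminescence after 30 min.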
# [8] = molecular target: Nuclear receptor ROR-gamma (Homo sapiens) (UniProt P51449); experiment: qHTS assay to identify small molecule antagonists of the retinoid-related orphan receptor gamma (ROR-gamma) signaling pathway (AID 1159521)
# Method in brief: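 RORγ antagonism is scored from reduced reporter luminescence in Tet-on CHO cells. Induction used 1 uM final doxycycline hyclate for 16 h at 37 C, following a 2 h compound exposure.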
# [9] = qHTS assay to identify small molecule agonists of the AP-1 signaling pathway - cell viability counter screen (AID 1159525; calls by dose curve; further: nearly all actives have a fitted effect of over 55% in size)
# Method in brief: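 ME-180 AP-1-bla, 2500 cells/well, Opti-MEM + 0.5% dialyzed FBS; overnight 37 °C; cpd 15-pt titration, 5 h 37 °C; CellTiter-Glo 30 min RT; luminescence read; normalised to TOAB and DMSO controls.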
# [10] = qHTS assay to identify small molecule agonists of the AP-1 signaling pathway (AID 1159526; calls by dose curve)
# [11] = molecular target: Retinoic acid receptor RXR-alpha (Homo sapiens) (UniProt P19793); experiment: qHTS assay to identify small molecule agonists of the RXR signaling pathway (AID 1159527; calls by dose curve; further: nearly all actives have a fitted effect of over 35% in size; further: potency means the concentration at half of the fitted maximal effect)
# Method in brief: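 qHTS of the Tox21 10K library in GeneBLAzer RXR-alpha HEK 293T cells carrying a beta-lactamase reporter […]; 16 hr treatment, 9-cis retinoic acid as agonist control, FRET read-out.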
# [12] = qHTS assay to identify small molecule agonists of the RXR signaling pathway - cell viability counter screen (AID 1159529)
# Method in brief: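 Cell viability is measured by CellTiter-Glo luminescence, 30 min at room temperature, in wells already read for beta-lactamase. Engineered HEK 293T cells (RXR-alpha-UAS-bla) are dosed 16 hr at 37 C. Tetraoctyl ammonium bromide serves as positive control.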
# [13] = qHTS assay to identify small molecule antagonists of the retinoid acid receptor (RAR) signaling pathway - cell viability counter screen (AID 1159551); further: nearly all actives have a fitted effect of over 35% in size
# Method in brief: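 Seed C3RL4 cells; next day add compound, then retinol to 1 uM final; incubate 6 h at 37 C; add CellTiter-Glo; read luminescence after 30 min at RT.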
# [14] = qHTS assay to identify small molecule antagonists of the retinoic acid receptor (RAR) signaling pathway (AID 1159552; further: nearly all actives have a fitted effect of over 50% in size)
# Method in brief: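 Quantitative HTS in C3RL4 RARE-luciferase reporter cells. Compounds were added with 1 uM (final) retinol; luminescence was read after 6 hr.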
# [15] = qHTS assay to identify small molecule agonists of the retinoic acid receptor (RAR) signaling pathway (AID 1159553); further: potency means the concentration at half of the fitted maximal effect
# Method in brief: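 Activation of retinol signaling was monitored via a RARE luciferase reporter in C3RL4 cells. After 6 hr compound treatment at 37 C, detection reagent was added for 30 min at room temperature before luminescence reading.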
# [16] = qHTS assay to identify small molecule antagonists of the estrogen related receptor (ERR) signaling pathway - cell viability counter screen (AID 1224818);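 further: series mostly up to about 46 µM; viability measured after 17.5 h of compound exposure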
# Method in brief: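 In the same ERR cell assay, compound-treated wells (17.5 h, 37 C) were multiplexed with a fluorogenic viability reagent, CellTiter-Fluor, read after 30 min to flag cytotoxic substances.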
# [17] = qHTS assay to identify small molecule antagonists of the estrogen related receptor (ERR) signaling pathway (AID 1224819)
# Method in brief: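 qHTS in ERR cells, 2,000/well, 1536 format. Cpd (DMSO) added after 6 h settle, 18 h 37 C. One-Glo luminescence, 30 min RT.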
# [18] = qHTS assay to identify small molecule agonists of the estrogen related receptor (ERR) signaling pathway (AID 1224820)
# Method in brief: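 Quantitative HTS of the LOPAC library used NTP ERR reporter cells treated 18 h at 37 C. Signal is luminescence after One-Glo addition and a 30 min room-temperature incubation.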
# [19] = test system: estrogen-related receptor alpha (ERRalpha) with PGC-1alpha coactivator, human; experiment: qHTS assay to identify small molecule antagonists of the estrogen related receptor signaling pathway with the pleiotropic PPARgamma coactivator (PGC) (AID 1224821; calls by dose curve)
# Method in brief: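 Quantitative HTS for antagonism: PGC/ERR cells received compounds after 6 h attachment and were incubated 18 h at 37 C, with luminescence (One-Glo) as the endpoint.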
# [20] = qHTS assay to identify small molecule antagonists of the estrogen related receptor signaling pathway with the pleiotropic PPARgamma coactivator (PGC) cell viability counter screen (AID 1224822; further: series mostly up to about 46 µM)
# Method in brief: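 Compounds in DMSO, with positive and negative controls, were applied to PGC/ERR cells (2,000/well) and left 17.5 h at 37 C before CellTiter-Fluor detection.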
# Retinoic acid receptor RXR-alpha (Homo sapiens), sequence (P19793 whole entry, looked up): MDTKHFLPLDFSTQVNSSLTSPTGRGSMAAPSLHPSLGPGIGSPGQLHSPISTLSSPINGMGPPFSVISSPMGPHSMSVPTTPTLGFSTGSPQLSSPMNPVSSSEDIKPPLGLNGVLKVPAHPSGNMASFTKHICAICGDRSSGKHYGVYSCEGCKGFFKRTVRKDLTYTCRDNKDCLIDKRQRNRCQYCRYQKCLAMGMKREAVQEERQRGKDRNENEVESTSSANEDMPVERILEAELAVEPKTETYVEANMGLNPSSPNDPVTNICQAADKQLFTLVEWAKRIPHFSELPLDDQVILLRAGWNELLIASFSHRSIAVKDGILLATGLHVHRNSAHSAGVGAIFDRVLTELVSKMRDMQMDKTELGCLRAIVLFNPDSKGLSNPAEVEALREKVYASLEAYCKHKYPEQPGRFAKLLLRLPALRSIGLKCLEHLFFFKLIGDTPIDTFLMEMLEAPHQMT
Compound,Potency [1],outcome [2],outcome [3],outcome [4],outcome [5],outcome [6],outcome [7],Potency [8],outcome [9],Potency [10],Potency [11],outcome [12],outcome [13],Potency [14],Potency [15],outcome [16],outcome [17],outcome [18],outcome [19],outcome [20]
Cl/C=C/Cl,inactive,inactive,inactive,inactive,inactive,inactive,inactive,inactive,inactive,inactive,inactive,inactive,inactive,inactive,inactive,,,,,
CNCC(O)c1ccc(O)cc1 (stereo not given),inactive,inactive,inactive,inactive,inactive,inactive,inactive,inactive,inactive,inactive,inactive,inactive,inactive,inactive,inactive,inactive,inactive,inactive,inactive,inactive
NNc1ccccc1,inactive,inactive,inactive,inactive,inactive,inactive,inactive,inactive,inactive,inactive,inactive,inactive,inactive,,,,,,,
c1ccc2c(c1)CCCC2,inactive,inactive,inactive,inactive,inactive,inactive,inactive,inactive,inactive,inactive,inactive,inactive,inactive,,,,,,,
CCOc1ccc(N)cc1,inactive,inactive,inactive,inactive,inactive,inactive,inactive,inactive,inactive,inactive,11 µM (active) and inactive,inactive,inactive,inactive,inactive,,,,,
N#Cc1cccc(C#N)c1,inactive,inactive,inactive,inactive,inactive,inactive,inactive,inactive,inactive,inactive,inactive,inactive,inactive,inactive,inactive,,,,,
CCSC(=O)N1CCCCCC1,inactive,inactive,inactive,inactive,inactive,inactive,inactive,inactive,inactive,inactive,inactive,inactive,inactive,inactive,inactive,,,,,
CNc1cnn(-c2cccc(C(F)(F)F)c2)c(=O)c1Cl,inactive,inactive,inactive,inactive,inactive,inactive,inactive,inactive,inactive,inactive,inactive,inactive,inactive,inactive,4.17 µM (active) and 5.45 µM (active),,,,,
CCNc1nc(Cl)nc(NC(C)C)n1,inactive,inactive,inactive,inactive,inactive,inactive,inactive,inactive,inactive,inactive,inactive,inactive,inactive,,,,,,,
CC(C)(C)C(=O)CCl,inactive,inactive,inactive,inactive,inactive,inactive,inactive,inactive,inactive,inactive,inactive,inactive,inactive,,,,,,,
CCOP(=S)(OCC)Oc1ccc([N+](=O)[O-])cc1,inactive,inactive,inactive,inactive,inactive,inactive,inactive,inactive,inactive,inactive,inactive,inactive,inactive,inactive,inactive,,,,,
CN(C)C(=O)Cl,inactive,inactive,inactive,inactive,inactive,inactive,inactive,inactive,inactive,inactive,inactive,inactive,inactive,inactive,inactive,,,,,
O=C(O)C(Br)Br,inactive,inactive,inactive,inactive,inactive,inactive,inactive,inactive,inactive,inactive,inactive,inactive,inactive,,,,,,,
CN(C)CCC#N,inactive,inactive,inactive,inactive,inactive,inactive,inactive,inactive,inactive,inactive,inactive,inactive,inactive,inactive,inactive,,,,,
CNC(=O)Oc1cccc2ccccc12,inactive,inactive,inactive,inactive,inactive,inactive,inactive,inactive,inactive,inactive,inactive,inactive,inactive,inactive,inactive,,,,,
C=CCN=C=S,inactive,inactive,inactive,inactive,inactive,inactive,inactive,inactive,inactive,inactive,inactive,inactive,inactive,inactive,inactive,,,,,
CCCCC(CC)C(=O)Cl (stereo not given),inactive,inactive,inactive,inactive,inactive,inactive,inactive,inactive,inactive,inactive,inactive,inactive,inactive,inactive,inactive,,,,,
C[C@H]1C(=O)O[C@@H]2CCN3CC=C(COC(=O)[C@](C)(O)[C@]1(C)O)[C@H]23,inactive,inactive,inactive,inactive,inactive,inactive,inactive,inactive,inactive,inactive,inactive,inactive,inactive,inactive,inactive,,,,,
[N-]=[N+]=CC(=O)OC[C@H](N)C(=O)O,inactive,inactive,inactive,inactive,inactive,inactive,inactive,inactive,inactive,inactive,inactive,inactive,inactive,inactive,inactive,,,,,

# Reference: PubChem BioAssay (Tox21)
